Results filed as inconclusive are left out. Active and inactive are the calls of the source. Unless noted, calls come from the whole dose curve; as a rule, active = well fitted curve in either direction with a large enough effect (not every such curve was filed as active); inconclusive = small, poorly fitted or top-dose-only effect, or another doubt; inactive = flat fitted curve, though single readings scatter.
Biological target: Glucocorticoid receptor (Homo sapiens) (UniProt P04150)
Experiment: GR-EFC Redistribution (AID 451; calls by dose curve; note: potency is the fitted concentration of half-maximal effect)
Details: CHO-K1 GR-EFC translocation, beta-gal luminescence, 2 h
Method in brief: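 Translocation of GR-ED fusion to nuclear EA restores b-gal, read by luminescence after 1 h room-temperature detection. Engineered CHO-K1 biosensor cells, 1,000/well, exposed 2 h at 37 C to titrations up to 46 uM final.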

Glucocorticoid receptor (Homo sapiens), sequence (P04150 whole entry, looked up): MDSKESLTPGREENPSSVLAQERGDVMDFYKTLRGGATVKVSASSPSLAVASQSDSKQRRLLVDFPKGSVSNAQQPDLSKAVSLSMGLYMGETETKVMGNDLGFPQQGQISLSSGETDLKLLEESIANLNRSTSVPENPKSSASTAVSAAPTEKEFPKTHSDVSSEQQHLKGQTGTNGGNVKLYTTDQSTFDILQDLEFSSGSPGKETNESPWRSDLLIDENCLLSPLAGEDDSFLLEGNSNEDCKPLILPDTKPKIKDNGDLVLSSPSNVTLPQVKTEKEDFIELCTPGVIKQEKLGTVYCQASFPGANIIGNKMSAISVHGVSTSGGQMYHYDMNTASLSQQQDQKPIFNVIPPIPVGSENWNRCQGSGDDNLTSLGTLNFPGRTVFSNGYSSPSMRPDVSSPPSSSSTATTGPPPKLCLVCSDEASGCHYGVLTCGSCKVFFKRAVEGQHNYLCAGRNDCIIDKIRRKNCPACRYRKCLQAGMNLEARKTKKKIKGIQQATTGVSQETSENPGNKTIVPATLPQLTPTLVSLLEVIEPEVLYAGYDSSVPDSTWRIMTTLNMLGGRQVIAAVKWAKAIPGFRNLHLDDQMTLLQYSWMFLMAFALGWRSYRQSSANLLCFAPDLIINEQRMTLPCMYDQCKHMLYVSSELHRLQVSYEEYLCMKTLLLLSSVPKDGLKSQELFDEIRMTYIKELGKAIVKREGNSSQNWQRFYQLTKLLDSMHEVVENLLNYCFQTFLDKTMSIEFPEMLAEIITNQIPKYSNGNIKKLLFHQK

Potency, inactive:
COC(=O)N1CCC2(CCCN(Cc3ccccc3OC)C2)CC1 > 46 µM
Cc1noc(C)c1C(=O)N1CCC[C@@]2(CCN(Cc3ccccc3)C2)C1 > 46 µM
O=S(=O)(c1ccccc1)N1CCC2(CCCN(c3ncccn3)C2)CC1 > 46 µM
COc1ccc(NC(=O)N2CCCC3(CCNCC3)C2)cc1 > 46 µM
COc1ccc(NC(=O)N2CC3(CCN(C(C)=O)CC3)C2)cc1 > 46 µM
CC(=O)N1CCC2(CC1)CN(c1ccccc1)C2 > 46 µM
COc1ccccc1CN1CC[C@@]2(CCCN(C(=O)c3cccn3C)C2)C1 > 46 µM
Cn1cccc1C(=O)N1CCC[C@@]2(CCN(Cc3cc(C(F)(F)F)cc(C(F)(F)F)c3)C2)C1 > 46 µM
COc1ccccc1CN1CC[C@@]2(CCCN(C(C)=O)C2)C1 > 46 µM
COc1ccccc1CN1CC[C@@]2(CCCN(S(C)(=O)=O)C2)C1 > 46 µM
O=C(c1csnn1)N1CCC2(CC1)CN(c1ccccc1)C2 > 46 µM
COc1ccc(NC(=O)N2CC[C@@]3(CCCN(C(=O)c4cnccn4)C3)C2)cc1 > 46 µM
CC(C)CN1CC[C@@]2(CCCN(C(=O)c3csnn3)C2)C1 > 46 µM
CC(=O)N1CCC2(CC1)CCN(C(=O)Nc1cccc(F)c1)CC2 > 46 µM
O=C(c1cnccn1)N1CCC2(CCCN(c3ccccc3)C2)CC1 > 46 µM
O=C(c1ccncc1)N1CCC2(CC1)CCN(C(c1ccccc1)c1ccccc1)CC2 > 46 µM
COCC(=O)N1CCC[C@@]2(CCN(C(=O)Nc3cccc(F)c3)C2)C1 > 46 µM
CC(C)NC(=O)N1CCCC2(CCN(C(=O)c3cccc(F)c3)CC2)C1 > 46 µM
COc1ccccc1CN1CCC2(CC1)CCN(C(C)=O)CC2 > 46 µM
N#Cc1ccc(CN2CCCC3(CCN(C(=O)c4cccc(F)c4)CC3)C2)cc1 > 46 µM
O=C(c1ccco1)N1CCC2(CC1)CN(C(c1ccccc1)c1ccccc1)C2 > 46 µM
CS(=O)(=O)N1CCC2(CC1)CN(Cc1cc(C(F)(F)F)cc(C(F)(F)F)c1)C2 > 46 µM
CC(C)NC(=O)N1CCCC2(CCN(C(=O)c3cc(C(F)(F)F)cc(C(F)(F)F)c3)CC2)C1 > 46 µM
N#Cc1cccc(NC(=O)N2CCC3(CC2)CCN(C(=O)c2csnn2)CC3)c1 > 46 µM
O=C(Oc1ccccc1)N1CCC[C@@]2(CCN(c3ncccn3)C2)C1 > 46 µM
COCC(=O)N1CCC[C@@]2(CCN(Cc3ccccc3OC)C2)C1 > 46 µM
CC(C)NC(=O)N1CC[C@@]2(CCCN(C(=O)c3cc(C(F)(F)F)cc(C(F)(F)F)c3)C2)C1 > 46 µM
O=C(Nc1cccc(F)c1)N1CC[C@@]2(CCCNC2)C1 > 46 µM
COCC(=O)N1CCC2(CCCN(C(=O)Nc3ccc(OC)cc3)C2)CC1 > 46 µM
O=C(c1ccco1)N1CCC[C@@]2(CCN(Cc3ccccc3)C2)C1 > 46 µM
CC(=O)N1CCC2(CCCN(C(c3ccccc3)c3ccccc3)C2)CC1 > 46 µM
COc1cccc(-c2ccc3ncnc(NC4CCNCC4)c3c2)c1 > 46 µM
COc1ccccc1CN1CCCC2(CCN(S(C)(=O)=O)CC2)C1 > 46 µM
O=C(c1csnn1)N1CCC[C@@]2(CCN(Cc3nccs3)C2)C1 > 46 µM
O=C(c1csnn1)N1CCC2(CC1)CCN(c1ccccc1)CC2 > 46 µM
CC(C)CN1CC[C@@]2(CCCN(C(=O)c3cnccn3)C2)C1 > 46 µM
CN(C)c1ncc2ncc(=O)n(Cc3ccc(F)cc3)c2n1 > 46 µM
O=C(c1ccco1)N1CCC[C@@]2(CCN(c3ccccc3)C2)C1 > 46 µM
CC(C)CN1CC[C@@]2(CCCN(S(=O)(=O)c3ccccc3)C2)C1 > 46 µM

Biological target: Mitogen-activated protein kinase 10 (Mus musculus) (UniProt Q61831)
Experiment: JNK3 AlphaScreen Assay (AID 530);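 note: kinase came from lysate of stimulated human HepG2 cells; signal reports phosphorylation of biotinylated GST-cJun 1-79 at Ser73 with 10 µM ATP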
Details: JNK3 lysate, c-Jun phosphorylation; series mostly up to 57.1 µM
Method in brief: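 Kinase buffer: 20 mM Tris-HCl pH 7.6, 10 mM MgCl2, 1 mM DTT, 0.1 mM Na3VO4, 0.01% Tween-20; ATP 10 uM. Substrate biotin-GST-cJun(1-79), enzyme from activated HepG2 lysates. Detection by Ser73 phospho-antibody AlphaScreen.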

outcome, inactive:
COC(=O)N1CCC2(CCCN(Cc3ccccc3OC)C2)CC1
Cc1noc(C)c1C(=O)N1CCC[C@@]2(CCN(Cc3ccccc3)C2)C1
O=S(=O)(c1ccccc1)N1CCC2(CCCN(c3ncccn3)C2)CC1
COc1ccc(NC(=O)N2CCCC3(CCNCC3)C2)cc1
COc1ccc(NC(=O)N2CC3(CCN(C(C)=O)CC3)C2)cc1
CC(=O)N1CCC2(CC1)CN(c1ccccc1)C2
COc1ccccc1CN1CC[C@@]2(CCCN(C(=O)c3cccn3C)C2)C1
Cn1cccc1C(=O)N1CCC[C@@]2(CCN(Cc3cc(C(F)(F)F)cc(C(F)(F)F)c3)C2)C1
COc1ccccc1CN1CC[C@@]2(CCCN(C(C)=O)C2)C1
COc1ccccc1CN1CC[C@@]2(CCCN(S(C)(=O)=O)C2)C1
O=C(c1csnn1)N1CCC2(CC1)CN(c1ccccc1)C2
COc1ccc(NC(=O)N2CC[C@@]3(CCCN(C(=O)c4cnccn4)C3)C2)cc1
CC(C)CN1CC[C@@]2(CCCN(C(=O)c3csnn3)C2)C1
CC(=O)N1CCC2(CC1)CCN(C(=O)Nc1cccc(F)c1)CC2
O=C(c1cnccn1)N1CCC2(CCCN(c3ccccc3)C2)CC1
O=C(c1ccncc1)N1CCC2(CC1)CCN(C(c1ccccc1)c1ccccc1)CC2
COCC(=O)N1CCC[C@@]2(CCN(C(=O)Nc3cccc(F)c3)C2)C1
CC(C)NC(=O)N1CCCC2(CCN(C(=O)c3cccc(F)c3)CC2)C1
COc1ccccc1CN1CCC2(CC1)CCN(C(C)=O)CC2
N#Cc1ccc(CN2CCCC3(CCN(C(=O)c4cccc(F)c4)CC3)C2)cc1
O=C(c1ccco1)N1CCC2(CC1)CN(C(c1ccccc1)c1ccccc1)C2
CS(=O)(=O)N1CCC2(CC1)CN(Cc1cc(C(F)(F)F)cc(C(F)(F)F)c1)C2
CC(C)NC(=O)N1CCCC2(CCN(C(=O)c3cc(C(F)(F)F)cc(C(F)(F)F)c3)CC2)C1
N#Cc1cccc(NC(=O)N2CCC3(CC2)CCN(C(=O)c2csnn2)CC3)c1
O=C(Oc1ccccc1)N1CCC[C@@]2(CCN(c3ncccn3)C2)C1
COCC(=O)N1CCC[C@@]2(CCN(Cc3ccccc3OC)C2)C1
CC(C)NC(=O)N1CC[C@@]2(CCCN(C(=O)c3cc(C(F)(F)F)cc(C(F)(F)F)c3)C2)C1
O=C(Nc1cccc(F)c1)N1CC[C@@]2(CCCNC2)C1
COCC(=O)N1CCC2(CCCN(C(=O)Nc3ccc(OC)cc3)C2)CC1
O=C(c1ccco1)N1CCC[C@@]2(CCN(Cc3ccccc3)C2)C1
CC(=O)N1CCC2(CCCN(C(c3ccccc3)c3ccccc3)C2)CC1
COc1cccc(-c2ccc3ncnc(NC4CCNCC4)c3c2)c1
COc1ccccc1CN1CCCC2(CCN(S(C)(=O)=O)CC2)C1
O=C(c1csnn1)N1CCC[C@@]2(CCN(Cc3nccs3)C2)C1
O=C(c1csnn1)N1CCC2(CC1)CCN(c1ccccc1)CC2
CC(C)CN1CC[C@@]2(CCCN(C(=O)c3cnccn3)C2)C1
CN(C)c1ncc2ncc(=O)n(Cc3ccc(F)cc3)c2n1
O=C(c1ccco1)N1CCC[C@@]2(CCN(c3ccccc3)C2)C1
CC(C)CN1CC[C@@]2(CCCN(S(=O)(=O)c3ccccc3)C2)C1
